This is a sample that favours compounds with a hit; in the whole collection about 3.7% have one here.
PLK1 PBD inh = blocks phosphopeptide binding to human PLK1 polo-box domain. P53350. Plk1 PBD binding of FITC phosphopeptide, fluorescence polarization. Potency, µM, without a hit: max response, negative = inhibition, usual class: inhibitors. 2.8% of 360,000 active. AID 720504; also: potency is read from the fitted curve at half-maximal effect; series mostly up to about 57 µM; % is scaled to controls: 0 for no effect and ±100 for the full control effect; nearly all actives have a fitted effect of over 65% in size
FEN1 inh = inhibitors of human flap endonuclease 1; Potency, µM (highest dose often 114 µM), inactives show at the highest dose activity change, negative = inhibition, most hits filed as inhibitors; P39748; AID 588795; Recombinant FEN1 flap cleavage, fluorescence, 15 min; 0.35% of 390,000 active; also: potency is read from the fitted curve at half-maximal effect; % is scaled to controls: 0 for no effect and ±100 for the full control effect; nearly all actives have a fitted effect of over 65% in size
Target sequence (P39748 whole entry, looked up): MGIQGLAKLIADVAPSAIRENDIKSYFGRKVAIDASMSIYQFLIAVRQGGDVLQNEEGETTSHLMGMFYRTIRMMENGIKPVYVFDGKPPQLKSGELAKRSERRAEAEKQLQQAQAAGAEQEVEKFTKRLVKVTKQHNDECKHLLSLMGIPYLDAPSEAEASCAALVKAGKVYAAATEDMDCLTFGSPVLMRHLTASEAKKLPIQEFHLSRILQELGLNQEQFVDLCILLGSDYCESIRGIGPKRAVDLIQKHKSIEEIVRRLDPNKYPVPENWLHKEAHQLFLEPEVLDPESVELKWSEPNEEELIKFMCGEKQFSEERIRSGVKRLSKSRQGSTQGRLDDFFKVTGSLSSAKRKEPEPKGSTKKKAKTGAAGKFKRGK
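Potency values derive from four-parameter Hill fits of normalized qHTS data. The reaction used 10 nM FEN1 preincubated 15 min at room temperature with compound, then 50 nM DNA substrate, read at 0 and 15 min.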
WRN inhibitor = blocks human WRN helicase. AID 651768. Potency, µM (series often up to 114 µM), for the others: at the top dose activity change, negative = inhibition, usual class: inhibitors. 0.46% of 360,000 active. WRN helicase unwinding, fluorescent forked duplex, kinetic; also: potency is read from the fitted curve at half-maximal effect; % is scaled to controls: 0 for no effect and ±100 for the full control effect; nearly all actives have a fitted effect of over 55% in size
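Primary qHTS, 1536-well format. 20 nM WRN + compound, 15 min RT; start with 100 nM forked fluorophore/quencher duplex, 2 mM ATP (final); kinetic read ex 525/em 598 nm.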
VDR inh = blocks the human vitamin D receptor. Potency, µM, without a hit: max response, negative = inhibition, most hits filed as inhibitors. VDR-SRC2-3 peptide fluorescence polarization, 2 h. P11473. 0.93% of 400,000 active; also: potency is read from the fitted curve at half-maximal effect; % is scaled to controls: 0 for no effect and ±100 for the full control effect
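Reagent solutions, kept cold and dark, are dispensed first; compounds are then pinned in at 23 nl, plates briefly spun, and incubated 2 h at ambient temperature. Inhibition of VDR–SRC2-3 peptide binding is read by fluorescence polarization.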
TCR act = T cell receptor activation; primary human leukocytes, anti-CD3, IL-2 HTRF, 48 h; Potency, µM (top dose mostly 9.22 µM), without a hit: at the top dose activation of IL-2 secretion, hits mostly activators; 330,000 tested, under 10 active; AID 504894; also: % of control where 0% means no effect
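Activity was scored as IL-2 release from primary human leukocytes given only a TCR signal (a-CD3 beads) plus compound for 48 hr. Detection used a two-antibody HTRF format read at 665nm.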
PI5P4Ka inh = PI5P4K alpha (human) kinase inhibition; P48426; PI5P4Kalpha enzyme, ADP-Glo luminescence, 60 min; stronger effect = lower value; max response, %; 1.2% of 330,000 active; AID 652105; active = max response of -50% or lower; inconclusive = between -30% and -50%; inactive = -30% or higher; also: value at the top dose of about 77 µM; % is scaled to controls: 0 for no effect and ±100 for the full control effect
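Single end-point luminescence (ADP-Glo) quantified ADP from PI5P4Kalpha turnover; ATP 5 microM final, 1 h at RT, 0.1% CHAPS and 0.28 mM EGTA in HEPES pH 7.4.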
Active calls of the source: *; ? = inconclusive; . = not tested or not shown; [ ] = another dose, or the depositor's remark. Unless noted, calls follow the shape of the dose curve; as a rule, active = well fitted curve in the direction sought with a large enough effect; inconclusive = small, poorly fitted or top-dose-only effect, or another doubt; inactive = no such curve, though single readings can be large; an effect the other way counts as inactive or inconclusive.

SMILES | PLK1 PBD inh | FEN1 inh | WRN inhibitor | VDR inh | TCR act | PI5P4Ka inh
O=C(O)CSc1sc(=S)sc1SCC(=O)O | 27µM* | 17% | -9% | 6% | -6% | .
COc1ccc(N2CC(NC(=O)c3cc4ccccc4o3)CC2=O)cc1 (configuration not stated) | . | -3% | . | 5% | . | .
COc1ccc(S(=O)(=O)NCc2ccc3c(c2)CCN3C(C)=O)cc1OC | . | -4% | . | -5% | . | .
CC(=O)c1ccc(NC(=O)c2ccc(NC(=O)c3ccco3)cc2)cc1 | -5% | ? | -3% | -6% | 4% | 1
COc1ccccc1N(Cc1cc(=O)[nH]c2ccccc12)C(=O)c1cccc([N+](=O)[O-])c1 | 30µM* | -6% | 7% | ? | -2% | -13
CCCCNS(=O)(=O)CCNCc1ccc(OC)cc1 | -4% | 14% | -2% | -1% | 1%[46.1 µM] | 2
O=C(CCCN1CCOCC1)c1ccc2c(c1)OCCO2 | -1% | 7% | -1% | -19% | -1% | .
CCOC(=O)c1ccc(Cn2c(-c3ccccc3)nnc2-c2ccccc2)o1 | 24µM* | -7% | -2% | -16% | 3% | -2
CC/C(=C/c1ccccc1OC)c1cc(-c2ccccc2)cc2oc3ccccc3c12 | . | -19% | . | . | . | .
N#Cc1cccc(-c2cncnc2NCc2cccnc2)c1 | . | . | . | -9% | . | .
CCC1=NC(c2ccc(OC)c(OC)c2)N(O)C1(C)C (configuration not stated) | 30µM* | 21% | 2% | -19% | -4%[46.1 µM] | -1
CCn1c(SC(=O)NC2CCCCC2)nnc1-c1cccs1 | 2.7µM* | -3% | -5% | 9% | -4% | -7
CC(C)COc1ccc(-c2nn(-c3ccccc3)cc2/C=C2/SC(=S)N(CC(=O)O)C2=O)cc1 | 21µM* | 2% | 1% | -9% | . | 6
CSc1nnc(C(C)(C)C)c(=O)n1/N=C/c1ccc(Cl)cc1 | 1% | -5% | -1% | 9% | 1% | 0
O=C(Nc1ccccc1)Nc1nncs1 | 30µM* | -1% | 13% | -10% | 9% | -14
COc1ccc(C2C=C3CNS(=O)(=O)C3CC2OC(=O)c2ccc(Cl)cc2)cc1 (configuration not stated) | . | ? | . | -6% | . | .
CCOC(=O)c1cc(CC)sc1NC(=O)c1ccc2c(c1)OCCO2 | 21µM* | ? | -8% | -18% | 2% | 1
CC(/C=C\c1ccccc1)=C/C(=O)O | 5% | 4% | -7% | -10% | -3% | -5
COc1cc(/C=C2\SC(=S)N(NC(=O)c3ccccc3O)C2=O)ccc1O | ? | ? | 56µM* | ? | 0% | -62*
COCCCNC(=O)c1cc(OC)c(OC)c(OC)c1 | 30µM* | -1% | 8% | -13% | 10% | -10
COC(=O)c1ccc(NC(=O)c2cc(S(=O)(=O)N3CCOCC3)cn2C)cc1 | . | 25% | . | 10% | . | .
O=C(OCC(=O)N(C1CCCCC1)C1CCCCC1)c1ccncc1 | 21µM* | -17% | 1% | -19% | 0% | 2
Cc1cc(Cl)ccc1NC(=O)Cn1nc(C)c2c(C)n(-c3ccccc3)nc2c1=O | . | -1% | . | -2% | . | .
CCOC(=O)Cc1c(C)nc2c(-c3ccc(Cl)cc3)c(C)[nH]n2c1=O | -10% | 0% | -24% | 19% | -4% | .
Cc1nn(C)c(C)c1CCC(=O)N1CCCC(C(=O)c2cccc(OC(C)C)c2)C1 (configuration not stated) | 27µM* | 3% | 7% | -24% | 2% | -3
Cc1cc(C)nc(N/N=C/c2ccccc2)n1 | -6% | -3% | 8% | 0% | 1% | .
